Our source for the outcome and AC50 values is PubChem BioAssay (EPA / NIEHS).

Broadly, the AC50 is the concentration giving half of the maximal activity seen.

Records with an inconclusive call do not appear. Active and inactive are the calls of the source. Rule for the calls, unless noted: active = hit-call score of the fitted dose curve at least 0.9, where 1 is the maximum; inactive = score below 0.9.

Assay [1] can be described thus: CCTE_Harrill_HTTr_Viability_DMEM_6hr: (Pilot) CCTE's 6-hour Cell Viability Assessment for the High-Throughput Transcriptomics (HTTr) Platform, in MCF-7 cells cultured in DMEM + 10% fetal bovine serum, Harrill Lab (AID 2283973). In a few lines:
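MCF-7 cells in DMEM + 10% FBS, eight-point dilution series, 6 h exposure. Membrane integrity by propidium iodide exclusion with high-content imaging; bidirectional fit versus DMSO.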

Assay [2] can be described thus: CCTE_Harrill_HTTr_Viability_DMEM_12hr: (Pilot) CCTE's 12-hour Cell Viability Assessment for the High-Throughput Transcriptomics (HTTr) Platform, in MCF-7 cells cultured in DMEM + 10% fetal bovine serum, Harrill Lab (AID 2283974). In a few lines:
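MCF-7 cells in DMEM + 10% FBS exposed 12 h to an eight-point dilution series; membrane integrity scored by propidium iodide exclusion with high-content imaging, bidirectional fitting versus DMSO.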

Assay [3] can be described thus: CCTE_Harrill_HTTr_Viability_DMEM_24hr: (Pilot) CCTE's 24-hour Cell Viability Assessment for the High-Throughput Transcriptomics (HTTr) Platform, in MCF-7 cells cultured in DMEM + 10% fetal bovine serum, Harrill Lab (AID 2283975). An outline of the steps: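 MCF-7 cells in DMEM with 10% FBS exposed for 24 hours to an eight-point dilution series. Membrane integrity by propidium iodide exclusion with high content imaging; bidirectional fit against DMSO.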

A short description of assay [4]: CCTE_Harrill_HTTr_Viability_PRF_DMEM_6hr: (Pilot) CCTE's 6-hour Cell Viability Assessment for the High-Throughput Transcriptomics (HTTr) Platform, in MCF-7 cells cultured phenol red-free DMEM + 10% charcoal-stripped fetal bovine serum, Harrill Lab (AID 2283976). An outline of the steps:
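MCF-7 cells in phenol red-free DMEM with 10% charcoal-stripped FBS exposed 6 hours to an eight-point dilution series. Propidium iodide exclusion imaged; curves fitted bidirectionally against DMSO.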

The nature of assay [5]: CCTE_Harrill_HTTr_Viability_PRF_DMEM_12hr: (Pilot) CCTE's 12-hour Cell Viability Assessment for the High-Throughput Transcriptomics (HTTr) Platform, in MCF-7 cells cultured in phenol red-free DMEM + 10% charcoal-stripped fetal bovine serum, Harrill Lab (AID 2283977). In a few lines: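 MCF-7 cells in phenol red-free DMEM with 10% charcoal-stripped FBS exposed 12 hours to an eight-point dilution series. Viability assessed by high-content imaging of propidium iodide exclusion; bidirectional fit versus DMSO.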

Assay [6] in a line: CCTE_Harrill_HTTr_Viability_PRF_DMEM_24hr: (Pilot) CCTE's 24-hour Cell Viability Assessment for the High-Throughput Transcriptomics (HTTr) Platform, in MCF-7 cells cultured in phenol red-free DMEM + 10% charcoal-stripped fetal bovine serum, Harrill Lab (AID 2283980). An outline of the steps:
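MCF-7 cells in phenol red-free DMEM with 10% charcoal-stripped FBS, eight-point dilution series, 24 h exposure. Membrane integrity by propidium iodide exclusion with high content imaging; bidirectional fit vs DMSO.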

Assay [7] is described as follows: CCTE_Harrill_HTTr_Apoptosis_DMEM_6hr: (Pilot) CCTE's 6-hour Apoptosis Assessment for the High-Throughput Transcriptomics (HTTr) Platform, in MCF-7 cells cultured in DMEM + 10% fetal bovine serum, Harrill Lab (AID 2283981). An outline of the steps: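 Caspase-3/7 activation read by high content imaging with CellEvent Caspase 3/7 Green in MCF-7 cells (DMEM + 10% FBS), 6 h after dosing; eight-point dilution series. Bidirectional fitting relative to DMSO baseline.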

Assay [8] in a line: CCTE_Harrill_HTTr_Apoptosis_DMEM_12hr: (Pilot) CCTE's 12-hour Apoptosis Assessment for the High-Throughput Transcriptomics (HTTr) Platform, in MCF-7 cells cultured in DMEM + 10% fetal bovine serum, Harrill Lab (AID 2283982). In a few lines:
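MCF-7 cells in DMEM + 10% FBS, exposed 12 h to an eight-point dilution series; caspase-3/7 activation imaged with CellEvent Green. Bidirectional fit versus DMSO.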

Assay [9] is described as follows: TOX21_PR_LUC_Followup_Agonist_viability: Viability Assessment in the Tox21 HEK293 Progesterone Receptor (PR) Agonism Luciferase Follow-Up Assay (AID 2283941; active = hit-call score of the fitted dose curve at least 0.9, where 1 is the maximum;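 note: loss of signal means cytotoxicity so actives lower viability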). In a few lines: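 HEK293-PR-A-luc cells, kept in 10% charcoal-stripped FBS medium, were treated with compounds for 16 h at 37C. Viability read as cellular ATP by luciferase-coupled luminescence; loss of signal indicates cytotoxicity.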

In assay [10] the target is THRA (gene 7067) (UniProt P10827). Briefly: TOX21_TRA_COA_Agonist_Followup_ratio: Tox21 Thyroid Hormone Receptor alpha Agonism through Coactivator Recruitment Follow-Up Assay, Ratio (AID 2283948). In a few lines: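 First, compound was incubated with 2.5 nM GST-TRα LBD in 0.10% BSA. Next, 200 nM fluorescein-SRC-2 and 2 nM Tb-anti-GST antibody were added. Finally, the 520:495 nm ratio was normalized to DMSO and T3 controls.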
Chain of THRA (gene 7067) (P10827 whole entry, looked up, the tested form may be a part): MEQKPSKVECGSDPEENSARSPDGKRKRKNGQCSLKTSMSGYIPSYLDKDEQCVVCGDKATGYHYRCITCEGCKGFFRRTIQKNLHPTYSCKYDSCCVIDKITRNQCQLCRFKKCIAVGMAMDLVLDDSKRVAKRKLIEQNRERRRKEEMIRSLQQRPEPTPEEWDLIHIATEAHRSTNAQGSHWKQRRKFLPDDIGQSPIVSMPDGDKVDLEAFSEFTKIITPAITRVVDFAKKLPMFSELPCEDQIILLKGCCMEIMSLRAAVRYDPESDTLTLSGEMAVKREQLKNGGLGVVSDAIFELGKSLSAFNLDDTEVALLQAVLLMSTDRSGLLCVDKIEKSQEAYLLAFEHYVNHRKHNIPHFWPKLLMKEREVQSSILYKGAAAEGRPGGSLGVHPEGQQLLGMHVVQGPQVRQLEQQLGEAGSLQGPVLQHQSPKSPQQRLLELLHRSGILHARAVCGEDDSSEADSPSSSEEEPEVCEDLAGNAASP

Assay [11] deals with THRB (gene 7068) (UniProt P10828). Briefly: TOX21_TRB_COA_Agonist_Followup_ratio: Tox21 Thyroid Hormone Receptor beta Agonism through Coactivator Recruitment Follow-Up Assay, Ratio (AID 2283963). An outline of the steps: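 First, the GST-fused TRβ ligand-binding domain (5.0 nM) was incubated with test compound in 0.10% BSA. Next, fluorescein-tagged SRC-2 peptide (200 nM) and terbium anti-GST antibody (2 nM) were added. Finally, TR-FRET emission ratios were normalized against DMSO and T3 controls.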
Chain of THRB (gene 7068) (P10828 whole entry, looked up, the tested form may be a part): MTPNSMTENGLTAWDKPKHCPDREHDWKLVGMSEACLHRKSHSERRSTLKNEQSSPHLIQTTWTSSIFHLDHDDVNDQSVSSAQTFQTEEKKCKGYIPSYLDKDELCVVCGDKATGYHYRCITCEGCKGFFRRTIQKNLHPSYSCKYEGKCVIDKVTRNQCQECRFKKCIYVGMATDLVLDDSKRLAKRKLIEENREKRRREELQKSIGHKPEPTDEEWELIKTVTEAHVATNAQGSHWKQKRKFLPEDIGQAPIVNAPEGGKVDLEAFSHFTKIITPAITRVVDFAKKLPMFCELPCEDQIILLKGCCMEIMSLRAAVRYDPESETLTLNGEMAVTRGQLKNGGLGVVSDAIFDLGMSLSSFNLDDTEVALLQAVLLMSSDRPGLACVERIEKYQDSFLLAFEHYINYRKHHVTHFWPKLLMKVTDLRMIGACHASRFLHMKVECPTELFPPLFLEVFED

The target in assay [12] is Retinoic acid receptor RXR-alpha (Homo sapiens) (UniProt P19793). Description: TOX21_TR_RXR_BLA_Agonist_Followup_ratio: Tox21 Thyroid Hormone Receptor beta Retinoid X Receptor alpha (RXRa) Agonism Beta-lactamase (BLA) Follow-Up Assay, Ratio (AID 2283968; active = hit-call score of the fitted dose curve at least 0.9, where 1 is the maximum). In a few lines: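 RXRa-UAS-bla HEK293T cells, 5 h attachment at 37C/5% CO2, then 11 concentrations in triplicate for 16 h; 9-cis retinoic acid positive control. FRET-B/GCCF4-AM substrate 2 h at room temperature; 460:530 nm ratio, fitted for gain versus DMSO.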
Chain of Retinoic acid receptor RXR-alpha (Homo sapiens) (P19793 whole entry, looked up, the tested form may be a part): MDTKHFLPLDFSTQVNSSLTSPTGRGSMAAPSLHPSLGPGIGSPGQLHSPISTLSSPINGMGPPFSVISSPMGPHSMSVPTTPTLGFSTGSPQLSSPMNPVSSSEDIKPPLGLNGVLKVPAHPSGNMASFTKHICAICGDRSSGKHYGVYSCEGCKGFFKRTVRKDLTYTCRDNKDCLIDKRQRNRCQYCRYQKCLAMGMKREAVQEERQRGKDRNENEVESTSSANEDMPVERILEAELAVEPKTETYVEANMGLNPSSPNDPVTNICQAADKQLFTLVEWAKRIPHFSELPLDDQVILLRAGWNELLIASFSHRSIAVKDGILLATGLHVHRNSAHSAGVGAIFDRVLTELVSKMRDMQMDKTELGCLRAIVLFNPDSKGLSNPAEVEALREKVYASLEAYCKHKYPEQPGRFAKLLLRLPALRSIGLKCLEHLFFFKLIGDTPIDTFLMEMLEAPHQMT

A short description of assay [13]: TOX21_TR_RXR_BLA_Agonist_Followup_viability: Viability Assessment in the Tox21 Thyroid Hormone Receptor beta Retinoid X Receptor alpha (RXRa) Agonism Beta-lactamase (BLA) Follow-Up Assay (AID 2283970; active = hit-call score of the fitted dose curve at least 0.9, where 1 is the maximum). An outline of the steps:
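RXRa-UAS-bla HEK293T cells, 2,500/well in phenol red-free DMEM with 2% charcoal-stripped FBS, dosed for 16 h at 37C. Viability measured by CellTiter-Glo ATP luminescence; fitted bidirectionally against DMSO baseline, loss of signal indicating cytotoxicity.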

In assay [14] the target is Thyroid hormone receptor alpha (Rattus norvegicus) + Thyroid hormone receptor beta (Rattus norvegicus) (UniProt P18113+P63059). Briefly: TOX21_TR_LUC_GH3_Antagonist_Followup: Tox21 GH3 Thyroid Hormone Receptor Antagonism Luciferase Follow-Up Assay (AID 2283942; active = hit-call score of the fitted dose curve at least 0.9, where 1 is the maximum). In a few lines:
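Confirmatory qHTS, antagonist mode: T3 (1.0 nM final) + test cpd, 15 conc, 92 uM–5nM final, GH3 rat pituitary line, 24 h, 37C. Luc reporter, RLU vs DMSO.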

Assay [15] addresses THRA (gene 7067) (UniProt P10827). Description: TOX21_TRA_COA_Antagonist_Followup_ratio: Tox21 Thyroid Hormone Receptor alpha Antagonism through Coactivator Recruitment Follow-Up Assay, Ratio (AID 2283953; active = hit-call score of the fitted dose curve at least 0.9, where 1 is the maximum). An outline of the steps: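 520:495 nm emission ratio (excitation 340 nm) reports fluorescein-SRC-2 peptide recruitment to GST-TRα LBD by TR-FRET with Tb anti-GST antibody. Values were normalized to DMSO (0%) and T3 control wells (100%); loss of signal indicated antagonism.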

Assay [16] concerns the target THRB (gene 7068) (UniProt P10828). Description: TOX21_TRB_BLA_Antagonist_Followup_ratio: Tox21 Thyroid Hormone Receptor beta Antagonism Beta-lactamase (BLA) Follow-Up Assay, Ratio (AID 2283958; active = hit-call score of the fitted dose curve at least 0.9, where 1 is the maximum). An outline of the steps:
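HEK293T cells with a GAL4-TRb LBD fusion and UAS-bla reporter, 3,000 cells/well in phenol red-free DMEM with 2% charcoal-stripped FBS. Exposed 18 h at 37C to 11 concentrations in triplicate; CCF4 460:530 nm ratio after 2 h, DMSO-referenced.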

A short description of assay [17]: TOX21_TRB_BLA_Antagonist_Followup_viability: Viability Assessment in the Tox21 Thyroid Hormone Receptor beta Antagonism Beta-lactamase (BLA) Follow-Up Assay (AID 2283961; active = hit-call score of the fitted dose curve at least 0.9, where 1 is the maximum). In a few lines:
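Cytotoxicity is measured in parallel with the antagonist-mode TRβ beta-lactamase screen, using ATP-coupled luciferase luminescence. Engineered HEK293T cells are treated for 18 h with 11-point compound series in triplicate.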

The target of assay [18] is THRB (gene 7068) (UniProt P10828). Briefly: TOX21_TRB_COA_Antagonist_Followup_ratio: Tox21 Thyroid Hormone Receptor beta Antagonism through Coactivator Recruitment Follow-Up Assay, Ratio (AID 2283967; active = hit-call score of the fitted dose curve at least 0.9, where 1 is the maximum). An outline of the steps:
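Test compound was incubated with 5.0 nM GST-TRβ LBD in 0.10% BSA. Then 200 nM fluorescein-SRC-2 peptide and 2 nM terbium anti-GST antibody were added. TR-FRET (520:495 nm) was measured and normalized to DMSO and T3 controls.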

In assay [19] the target is Retinoic acid receptor RXR-alpha (Homo sapiens) (UniProt P19793). Briefly: TOX21_TR_RXR_BLA_Antagonist_Followup_ratio: Tox21 Thyroid Hormone Receptor beta Retinoid X Receptor alpha (RXRa) Antagonism Beta-lactamase (BLA) Follow-Up Assay, Ratio (AID 2283972; active = hit-call score of the fitted dose curve at least 0.9, where 1 is the maximum). An outline of the steps: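 Antagonist mode used GAL4 UAS-driven beta-lactamase in HEK293T cells expressing RXRa, treated for 16 h with compound concentration series. Activity was taken from the blue/green (460:530 nm) ratio of cleaved to uncleaved substrate.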

Assay [20] can be described thus: TOX21_TR_RXR_BLA_Antagonist_Followup_viability: Viability Assessment in the Tox21 Thyroid Hormone Receptor beta Retinoid X Receptor alpha (RXRa) Antagonism Beta-lactamase (BLA) Follow-Up Assay (AID 2283979; active = hit-call score of the fitted dose curve at least 0.9, where 1 is the maximum). In a few lines:
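Follow-up compounds (11 concentrations, triplicate) were incubated 16 h at 37C/5% CO2 with HEK293T RXRa-bla cells seeded at 2,500/well in charcoal-stripped-serum medium. ATP content by CellTiter-Glo luminescence gave viability; curves fitted in both directions against DMSO.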

In the case of `CC[C@H](C)C(=O)O[C@H]1C[C@@H](C)C=C2C=C[C@H](C)[C@H](CC[C@@H]3C[C@@H](O)CC(=O)O3)[C@H]21`, the outcome in assay [1], in [2], in [3], in assay [4], in [5] and in assay [6] was inactive. Further, the result in assay [7] and in assay [8] was inactive.

As for `O=P(OC(CCl)CCl)(OC(CCl)CCl)OC(CCl)CCl`, the molecule was called inactive in [9].

Take `CCC(C)(C)C(=O)O[C@H]1C[C@@H](C)C=C2C=C[C@H](C)[C@H](CC[C@@H]3C[C@@H](O)CC(=O)O3)[C@H]21`: the result in [1], in assay [2], in assay [3], in assay [4], in assay [5] and in [6] was inactive. In addition, the result in assay [7] and in assay [8] was inactive.

Regarding `CC(C)=CCC/C(C)=C\CO`, the outcome (with THRA (gene 7067) [10]; with THRB (gene 7068) [11]; in assay [12]; in [13]) was inactive.

For `CC(C)c1cccc(C(C)C)c1N1C(=O)c2ccc(O)cc2C1=O`, the result (in assay [9]; in assay [14]; in the assay with THRA (gene 7067) [15]; in [17]; with THRB (gene 7068) [18]; in assay [19]) was inactive. Also, in assay [20], the result was inactive. Besides, the AC50 with THRB (gene 7068) [16] is 8.53 µM (active).
